Reference: PubChem BioAssay AID624330 (Southern Research Specialized Biocontainment Screening …, 2012)
Hit rate of the full screen: of about 340,000 compounds, about 2,100 (0.62%) were called active.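 Rule for the calls: active = first-screen hits whose inhibition reached a set limit at any dose in the follow-up dose series; inconclusive = inhibition above the set first-screen limit but never retested; inactive = the rest.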 A selection follows. Potency and affinity values are given separately.

The compounds below were run against Rac GTPase-activating protein 1 (Homo sapiens) (UniProt Q9H0H5) (assay: MgcRacGAP GTPase-activating activity inhibitors, confirmation, biochemical, ADP Hunter fluorescence, primary and confirmatory (AID 624330;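 note: fluorescence reports GDP produced by GAP-driven GTP hydrolysis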)). Conditions: MgcRacGAP-stimulated Rac1 GTP hydrolysis, at 30 µM, hits give high values, GST-tagged Rac1 F28L mutant substrate.
Chain of Rac GTPase-activating protein 1 (Homo sapiens) (Q9H0H5 whole entry, looked up): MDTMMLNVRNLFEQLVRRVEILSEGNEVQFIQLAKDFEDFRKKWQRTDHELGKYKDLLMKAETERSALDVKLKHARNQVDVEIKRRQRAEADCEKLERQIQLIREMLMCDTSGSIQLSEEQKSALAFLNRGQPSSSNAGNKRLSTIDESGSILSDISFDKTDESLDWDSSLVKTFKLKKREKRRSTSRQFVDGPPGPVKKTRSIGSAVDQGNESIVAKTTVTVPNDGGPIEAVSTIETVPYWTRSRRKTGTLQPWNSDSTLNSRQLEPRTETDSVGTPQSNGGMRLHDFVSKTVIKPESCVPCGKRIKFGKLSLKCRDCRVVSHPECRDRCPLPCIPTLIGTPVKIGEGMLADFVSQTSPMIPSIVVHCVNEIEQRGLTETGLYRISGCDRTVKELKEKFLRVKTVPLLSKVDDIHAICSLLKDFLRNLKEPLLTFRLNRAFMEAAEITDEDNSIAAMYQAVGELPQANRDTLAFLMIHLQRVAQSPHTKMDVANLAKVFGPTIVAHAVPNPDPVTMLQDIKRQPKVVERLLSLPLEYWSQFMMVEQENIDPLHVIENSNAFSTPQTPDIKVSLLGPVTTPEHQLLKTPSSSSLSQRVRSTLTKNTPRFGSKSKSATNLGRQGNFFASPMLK

inhibition, inactive:
COCCN(C(=O)c1ccccc1)c1nnc(-c2cccnc2)s1 3.74%, C=CCn1c(=O)/c(=C/c2ccc(Cl)cc2)s/c1=C(/C#N)c1nnc2n1CCCCC2 3.92%, C=CCn1c(=O)/c(=C/c2ccc(Cl)cc2)s/c1=C(\C#N)c1nnc2n1CCCCC2 0.47%, CN1CCN(Cc2nnc(-c3ccccc3)o2)CC1 7.8%, CC1=CC(C2CC(=O)N(c3ccc(C)cc3)C2=O)CC2C(=O)N(c3ccc(C)cc3)C(=O)C12 (stereo unspecified) 1.51%, Cn1cc(Br)c(-c2cccc(N3C(=O)CC(C)(C)CC3=O)c2)n1 9.36%, Cc1cccc(-n2nc3c(c2NC(=O)CCCl)CSC3)c1 9.59%, Cc1ccc(-n2ncc(C(=O)Nc3cc(Cl)cc(Cl)c3)c2C2CCNCC2)cc1C 10.4%, COc1ccc(CSc2nncn2N)cc1[N+](=O)[O-] 2.61%, CC(=O)c1ccc(NC(=S)N2CCCC(CO)C2)cc1 (stereo unspecified) 9.07%, OCC1CCCN(C(=S)Nc2ccc(Oc3ccccc3)cc2)C1 (stereo unspecified) 11.8%, Cc1ccccc1NC(=O)c1cccc2c1C(=O)N(C1CCCCC1)C2 6.92%, COc1cc(Cc2nccc3cc(OC)c(OC)cc23)c(NC(C)=O)cc1OC 8.79%, CCCC(=O)Nc1cc(OC)c(OC)cc1C(=O)O 0.59%, COc1cc2ccc(NC(C)=O)cc2cc1OC -17.4%, COc1cc(NC(=O)c2cnc(NCc3ccccc3)nc2C)cc(OC)c1OC 10.3%, CCOC(=O)[C@@H]1[C@H]2COc3ccccc3[C@@H]2N2C(=O)N(c3cccc(Cl)c3)C(=O)[C@@]12C 7.95%, O=C(CCC(=O)Nc1ccc(F)cc1)N/N=C/c1cccnc1 7.44%, Cc1ccnc(NS(=O)(=O)c2ccc(NC(=O)c3snnc3C)cc2)n1 15.1%, c1ccc2c(c1)CCN(CCCNc1nc3ccccc3n3cnnc13)C2 5.26%, COc1cc(C)nc(NS(=O)(=O)c2ccc(C)cc2)n1 5.36%, Cc1ccc(S(=O)(=O)Nc2nc(C)cc(NN)n2)cc1 0.61%, COC(=O)c1ccsc1NC(=O)c1ccc2c(c1)OCCO2 0.64%, O=C(CCCN=C1NS(=O)(=O)c2ccccc21)OCC(=O)c1ccc(F)cc1 3.32%, Cc1cc(C(F)F)nn1CC(=O)NCc1ccc(Cl)cc1Cl 6.89%, COc1cc2[nH]c(=S)n(CCCN3CCOCC3)c(=O)c2cc1OC 12.7%, CCCSc1nc2cc(OC)c(OC)cc2c(=N)n1CCCN1CCOCC1 20.6%, Fc1cc2[nH]c(=S)[nH]c2c(Br)c1N1CCSCC1 8.85%, Cc1ccc(/C=N/NC(=O)c2csc3c2CCCC3)cc1 7.82%, C/C(=N\NC(=O)c1csc2ccccc12)c1ccc(O)cc1 26.2%, O=C(N/N=C/c1ccccc1O)c1cccc2ccccc12 11.8%, O=C(N/N=C/c1cccc(O)c1)c1csc2ccccc12 -6.14%, O=C(N/N=C/c1cccc(F)c1)c1csc2c1CCCC2 11.6%, O=C(N/N=C/c1ccccc1)c1cccc2ccccc12 7.64%, Cc1cc(S(=O)(=O)N2CC(=O)N(CCc3ccccc3)C(=O)C2)ccc1F 12.6%, CCC(C)N(CCNC(=O)c1ccc2c(c1)NC(=O)c1ccccc1S2)C1CCCCC1 (stereo unspecified) 3.06%, COc1ccc(C(=O)CN2C(=O)NC3(CCCc4ccccc43)C2=O)c(OC)c1 (stereo unspecified) 2.84%, CN(C(=O)CSc1nnc(-c2cccc(F)c2)n1N)C1CCS(=O)(=O)C1 (stereo unspecified) 3.77%, Cc1csc(=O)n1CC(=O)OCC(=O)c1c(N)n(CC(C)C)c(=O)n(C)c1=O -0.27%, Cc1nc2ccccc2n1CC(=O)c1ccccc1 15.2%, Cc1nc2ccccc2c(-c2ccccc2)c1CC(=O)O 5.79%, COc1ccccc1OCC(=O)NCC1CCCN(C(=O)c2cccc(C)c2)C1 (stereo unspecified) 12.2%, COc1ccc2sc3ccccc3c(=O)c2c1OC 2.12%, O=c1c2ccccc2sc2c(CO)ccc(NCCN3CCCCC3)c12 27.3%, CCN(CC)CCNc1ccc(CO)c2sc3ccccc3c(=O)c12 16.6%, CCN(CC)CCNc1ccc(CO)c2oc3ccccc3c(=O)c12 16.8%, Cc1cc(O)cc2c(=O)c3ccccc3sc12 8.36%, CN(C)CCNc1ccc(Cl)cc1[N+](=O)[O-] -0.93%, CCN(CC)CCNc1ccc(CO)c2oc3cc(Cl)ccc3c(=O)c12 4.45%, CN(C)CCNC(=O)c1cc2sc3ccccc3c2s1 11.4%, Nn1c(SCC(=O)NCCC2=CCCCC2)nnc1C(F)(F)F 9.95%, Cc1cccc(NC(=O)CSc2nnc(C)n2Cc2ccccc2)c1 -8.45%, O=C(NCCc1nc(-c2ccccc2)cs1)c1ccc(Br)cc1 -0.49%, CC(=O)N(Nc1ccccc1)c1ccccc1 -0.89%, COc1ccc(C=C2C=C(C(C)(C)C)C(=O)C(C(C)(C)C)=C2)cc1OC 15.6%, CC(=O)OCCCN1c2ccccc2Nc2nnc(-c3ccccc3)cc21 6.92%, CCCCc1ccc(NC(=O)c2ccc(N(C)S(C)(=O)=O)cc2)cc1 -2.51%, CCN(CC)CCNc1ccc(Cl)cc1[N+](=O)[O-] 4.03%, CCN(CC)CCNc1cccc2sc3ccccc3c(=O)c12 19.4%, C#CCOCCOCCOCCNc1nc(N2CCN(C(=O)[C@H]([C@@H](C)CC)n3cc(CCCN=C(N)N)nn3)CC2)nc(N2CCN(C(=O)[C@H](CCCCN)n3cc(CCC(=O)O)nn3)CC2)n1 -4.54%, O=C(CCS(=O)(=O)c1ccc(F)cc1)Nc1ccc(N2CCN(Cc3ccccc3)CC2)cc1 3.53%, O=C(CN1CCN(Cc2ccc(F)cc2)CC1)NCc1ccccc1 9.4%, CCOc1ccc(CNc2ccc(N3CCN(Cc4ccccc4)CC3)cc2)cc1 30.8%, CC(=O)Nc1ccc(N2CCN(Cc3ccccc3)CC2)cc1 11.2%, Cc1ccc(NC(=O)c2ccccc2Cl)cc1-n1cnnn1 3.88%, CCOc1ccc(S(=O)(=O)NN2Cc3ccccc3C2=N)cc1 7.55%, COc1ccc(OC)c(S(=O)(=O)N(C)CC(=O)N2CCN(c3ccc(F)cc3)CC2)c1 5.44%, Cc1cc(C(=O)NC2CCCC2)on1 2.61%, CCOc1ccc2c(c1)C(=NNC(=O)c1ccccn1)c1cc(OCC)ccc1-2 -24.9%, COc1ccc2c(c1)C(=NNC(=O)c1ccccn1)c1cc(OC)ccc1-2 12.9%, Cc1cc(C)n(C(=O)CNc2cccc(Cl)c2C)n1 5.52%, N#CC1(Nc2ccc(Br)cc2)CCCC1 2.57%, Cc1ccc(NC2(C#N)CCCC2)cc1 4.1%, COc1ccc(C(CNC(=O)c2ccc(S(=O)(=O)N(C)C)cc2)N2CCCC2)cc1 (stereo unspecified) -5.33%, N#CC1(NC(=O)CSc2nnc3n2CCCCC3)CCCCC1 4.53%, CC(NC(=O)COC(=O)c1ccc(S(=O)(=O)N2CCOCC2)cc1)c1ccccc1 (stereo unspecified) -3.85%, Cc1c(NC(=O)Cc2cccs2)cccc1[N+](=O)[O-] 6.13%, CC(C)c1ccc(/C=N/Nc2cc(N3CCOCC3)nc(N3CCOCC3)n2)cc1 2.24%, Cc1cccc(/C=N/Nc2cc(N3CCOCC3)nc(N3CCOCC3)n2)c1 -20.8%, Oc1ccc(/C=N/Nc2cc(N3CCCC3)nc(N3CCCC3)n2)cc1O 23.7%, Oc1ccc(/C=N/Nc2cc(N3CCCC3)nc(N3CCCC3)n2)cc1 7.45%, Oc1cccc(/C=N/Nc2cc(N3CCOCC3)nc(N3CCOCC3)n2)c1 18.3%, Oc1ccccc1/C=N/Nc1cc(N2CCCC2)nc(N2CCCC2)n1 -4.19%, O=C(Cn1c(-c2ccccc2)noc1=O)N1CCC(Cc2ccccc2)CC1 5.27%, O=C(CNCc1ccccc1)Nc1cccc(Cl)c1Cl 27.2%, CCCCCN(C(=O)CCC(=O)OCC(=O)c1c(C)cc(C)cc1C)c1c(N)n(CCCC)c(=O)[nH]c1=O 3.32%, CCN(C(=O)c1c(N)cnn1C)c1ccccc1 -2.97%, COc1ccc(N2CCN(C(=O)COC(=O)c3cccc(S(=O)(=O)Nc4cccc(C)c4)c3)CC2)cc1 5.68%, CCOC(=O)c1oc2cccc(O)c2c1C 5.83%, CCOC(=O)c1oc2cc(C)cc(C)c2c1C 4.4%, Cc1ccc(-n2ncc3c2CC(C)(C)CC3NC(=O)c2c(C)noc2C)cc1 (stereo unspecified) 5.31%, CC(=O)Nc1ccc(S(=O)(=O)Nc2cc(C)cn(Cc3ccccc3)c2=O)cc1 3.18%, O=C(CN1CCN(S(=O)(=O)c2ccc(F)c(Cl)c2)CC1)N1CCc2ccccc2C1 2.62%, COc1ccc(S(=O)(=O)N2CCN(CC(=O)N3CCc4ccccc4C3)CC2)cc1OC 7.25%, O=C(CN1CCN(S(=O)(=O)c2cc(C(F)(F)F)ccc2Cl)CC1)N1CCc2ccccc2C1 9.9%, O=C(CN1CCN(S(=O)(=O)c2ccc3ccccc3c2)CC1)N1CCc2ccccc2C1 10.7%
